Test [1] addresses T1, GST-Nv-NF-kB (Ser allele) (Nematostella vectensis, UniProt A7UNT2 2-411).
T1 sequence: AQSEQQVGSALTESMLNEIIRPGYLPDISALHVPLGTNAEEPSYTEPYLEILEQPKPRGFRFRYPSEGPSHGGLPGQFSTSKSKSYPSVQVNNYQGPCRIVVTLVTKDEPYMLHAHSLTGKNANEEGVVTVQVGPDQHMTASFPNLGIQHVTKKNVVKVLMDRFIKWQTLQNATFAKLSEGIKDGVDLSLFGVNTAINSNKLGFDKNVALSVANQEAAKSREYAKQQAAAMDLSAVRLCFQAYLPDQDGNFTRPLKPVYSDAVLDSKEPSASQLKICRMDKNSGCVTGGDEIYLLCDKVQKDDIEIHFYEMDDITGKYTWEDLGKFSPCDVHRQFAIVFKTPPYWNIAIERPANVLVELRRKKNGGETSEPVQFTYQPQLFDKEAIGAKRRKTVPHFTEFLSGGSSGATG
In words: protein-binding microarray (PBM); PBM: ~300 nM protein, 6 mM HEPES pH 7.8, 80 mM KCl, 0.5 mM EDTA, 0.5 mM EGTA, 6% glycerol, 35 ng/ul poly-dIdC, 1% milk, 1 h, room temperature; Ap Aiptasia and Nv Nematostella (sea anemones) / Co Capsaspora / Aq Amphimedon (sponge) / Dm Drosophila / Hu human; RHD is the Rel homology domain; high values mean tight binding. To be noted: dsDNA, one strand shown.

The target in a further test is GST-Hu-p50 (Homo sapiens, UniProt P19838 7-356). Described as above. The conditions noted are these: dsDNA, one strand shown.
GST-Hu-p50, sequence (P19838 7-356): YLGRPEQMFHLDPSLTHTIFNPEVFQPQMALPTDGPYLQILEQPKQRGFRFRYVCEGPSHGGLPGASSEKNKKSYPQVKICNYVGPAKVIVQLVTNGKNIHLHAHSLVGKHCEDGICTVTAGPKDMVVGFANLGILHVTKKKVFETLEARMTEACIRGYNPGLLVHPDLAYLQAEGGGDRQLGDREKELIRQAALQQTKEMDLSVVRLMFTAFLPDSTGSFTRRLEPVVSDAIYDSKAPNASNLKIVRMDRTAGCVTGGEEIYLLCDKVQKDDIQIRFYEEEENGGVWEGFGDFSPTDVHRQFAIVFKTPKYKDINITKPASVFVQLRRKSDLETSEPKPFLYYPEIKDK

With “CCGATTAACATCAAGGGATTTTCTGATGTTAATCGGGTCTTGATTCGCTTGACGCTGCTG”, the binding signal in test [1] was determined as 5.14 z-score; with GST-Hu-p50, 4.49 z-score.

With “CCGATTAACATCAGGGAGATTTATGATGTTAATCGGGTCTTGATTCGCTTGACGCTGCTG”, the binding signal in test [1] stood at 4.27 z-score; with GST-Hu-p50 it was 4.86 z-score.

As for “CCGATTAACATCAAAAAACCCACTGATGTTAATCGGGTCTTGATTCGCTTGACGCTGCTG”, the binding signal in test [1] was 2.84 z-score; with GST-Hu-p50, 3.37 z-score.

Consider “CCGATTAACATCAGAATTACCCATGATGTTAATCGGGTCTTGATTCGCTTGACGCTGCTG”, for which the binding signal amounted to 3.26 z-score in test [1] and 2.83 z-score with GST-Hu-p50.

“CCGATTAACATCAGGGGGTAAAATGATGTTAATCGGGTCTTGATTCGCTTGACGCTGCTG”: the binding signal was 6.35 z-score in test [1] and 4.51 z-score in the test with GST-Hu-p50.

As to “CCGATTAACATCAAGGGGGTAAATGATGTTAATCGGGTCTTGATTCGCTTGACGCTGCTG”, the binding signal in test [1] is 4.81 z-score; with GST-Hu-p50, 4.37 z-score.

On to “CCGATTAACATCAATTCCCAACATGATGTTAATCGGGTCTTGATTCGCTTGACGCTGCTG”, for which the binding signal in test [1] amounted to 1.63 z-score; with GST-Hu-p50, 1.56 z-score.

“CCGATTAACATCAGGGAATTGTATGATGTTAATCGGGTCTTGATTCGCTTGACGCTGCTG”: the binding signal in test [1] was 4.84 z-score; in the test with GST-Hu-p50, 3.41 z-score.

In the case of “CCGATTAACATCACAAAATTTCCTGATGTTAATCGGGTCTTGATTCGCTTGACGCTGCTG”, the binding signal turned out to be 1.16 z-score in test [1] and 1.41 z-score with GST-Hu-p50.

As for “CCGATTAACATCAGGACTGTCCCTGATGTTAATCGGGTCTTGATTCGCTTGACGCTGCTG”, the binding signal in test [1] turned out to be 2.57 z-score; in the test with GST-Hu-p50, 3.92 z-score.

As for “CCGATTAACATCAGGGGGGGTTATGATGTTAATCGGGTCTTGATTCGCTTGACGCTGCTG”, the binding signal in test [1] was found to be 4.34 z-score; with GST-Hu-p50, 4.91 z-score.

For the sequence “CCGATTAACATCAGGGAACCCCATGATGTTAATCGGGTCTTGATTCGCTTGACGCTGCTG”, the binding signal in test [1] is 1.33 z-score; in the test with GST-Hu-p50 it was 2.54 z-score.

With “CCGATTAACATCACGTCCCCCCCTGATGTTAATCGGGTCTTGATTCGCTTGACGCTGCTG”, the binding signal in test [1] stood at 4.17 z-score; with GST-Hu-p50 it was 3.7 z-score.

For the sequence “CCGATTAACATCAGGAAGACCCCTGATGTTAATCGGGTCTTGATTCGCTTGACGCTGCTG”, the binding signal was 1.11 z-score in test [1] and 3.37 z-score in the test with GST-Hu-p50.

Turning to “CCGATTAACATCAGGGTTTTCCATGATGTTAATCGGGTCTTGATTCGCTTGACGCTGCTG”, the binding signal stood at 1.68 z-score in test [1] and 2.46 z-score in the test with GST-Hu-p50.

“CCGATTAACATCAGGGGGAAGCATGATGTTAATCGGGTCTTGATTCGCTTGACGCTGCTG”: the binding signal came out at 6.05 z-score in test [1] and 4.74 z-score with GST-Hu-p50.

In the case of “CCGATTAACATCAAAAGAATCCCTGATGTTAATCGGGTCTTGATTCGCTTGACGCTGCTG”, the binding signal in test [1] turned out to be 2.43 z-score; with GST-Hu-p50, 3.14 z-score.

Consider “CCGATTAACATCAGGGGTTTTGATGATGTTAATCGGGTCTTGATTCGCTTGACGCTGCTG”, for which the binding signal in test [1] worked out at 3.32 z-score; in the test with GST-Hu-p50, 3.98 z-score.

As to “CCGATTAACATCACTGGGAATTCTGATGTTAATCGGGTCTTGATTCGCTTGACGCTGCTG”, the binding signal is 3 z-score in test [1] and 3.22 z-score with GST-Hu-p50.

“CCGATTAACATCATTAGGGTATTTGATGTTAATCGGGTCTTGATTCGCTTGACGCTGCTG”: the binding signal in test [1] is 4.26 z-score; with GST-Hu-p50, 4.5 z-score.

Consider “CCGATTAACATCACTAAATTCCCTGATGTTAATCGGGTCTTGATTCGCTTGACGCTGCTG”, for which the binding signal in test [1] was determined as 5.8 z-score; with GST-Hu-p50 it was 4.08 z-score.

On to “CCGATTAACATCACCGATTTCCCTGATGTTAATCGGGTCTTGATTCGCTTGACGCTGCTG”, for which the results for the binding signal (in test [1]; with GST-Hu-p50) were 5.28 z-score and 3.65 z-score, respectively.

Turning to “CCGATTAACATCACCTCCGTATCTGATGTTAATCGGGTCTTGATTCGCTTGACGCTGCTG”, the results for the binding signal (in test [1]; with GST-Hu-p50) were 1.11 z-score and 1.28 z-score, respectively.

In the case of “CCGATTAACATCACGGGAAACCCTGATGTTAATCGGGTCTTGATTCGCTTGACGCTGCTG”, the binding signal was 3.35 z-score in test [1] and 2.62 z-score in the test with GST-Hu-p50.

In the case of “CCGATTAACATCAAATTTTCCCATGATGTTAATCGGGTCTTGATTCGCTTGACGCTGCTG”, the values for the binding signal (in test [1]; with GST-Hu-p50) were 6.42 z-score and 4.19 z-score, respectively.

Regarding “CCGATTAACATCAGGGAAAACGATGATGTTAATCGGGTCTTGATTCGCTTGACGCTGCTG”, the binding signal in test [1] turned out to be 6.01 z-score; with GST-Hu-p50 it was 2.13 z-score.

With “CCGATTAACATCAGGGCTTTACCTGATGTTAATCGGGTCTTGATTCGCTTGACGCTGCTG”, the binding signal in test [1] was found to be 1.71 z-score; with GST-Hu-p50 it was 2.02 z-score.

For “CCGATTAACATCAGGCTTTTCCCTGATGTTAATCGGGTCTTGATTCGCTTGACGCTGCTG”, the binding signal in test [1] is 4.44 z-score; with GST-Hu-p50, 3.4 z-score.

On to “CCGATTAACATCATGATGGGAAATGATGTTAATCGGGTCTTGATTCGCTTGACGCTGCTG”, for which the binding signal came to 1.98 z-score in test [1] and 2.02 z-score in the test with GST-Hu-p50.

On to “CCGATTAACATCAATTCCCATGATGATGTTAATCGGGTCTTGATTCGCTTGACGCTGCTG”, for which the values for the binding signal (in test [1]; with GST-Hu-p50) were 1.33 z-score and 1.61 z-score, respectively.

For the sequence “CCGATTAACATCACGCAATTCCCTGATGTTAATCGGGTCTTGATTCGCTTGACGCTGCTG”, the values for the binding signal (in test [1]; with GST-Hu-p50) were 4.54 z-score and 2.87 z-score, respectively.

For the sequence “CCGATTAACATCAGGCACTCCCCTGATGTTAATCGGGTCTTGATTCGCTTGACGCTGCTG”, the binding signal in test [1] stood at 2.69 z-score; with GST-Hu-p50 it was 3.37 z-score.

Take “CCGATTAACATCAGGGGGGGTGATGATGTTAATCGGGTCTTGATTCGCTTGACGCTGCTG”: the values for the binding signal (in test [1]; with GST-Hu-p50) were 3.98 z-score and 4.13 z-score, respectively.

For “CCGATTAACATCAGCTTGGGAAATGATGTTAATCGGGTCTTGATTCGCTTGACGCTGCTG”, the binding signal stood at 1.58 z-score in test [1] and 1.1 z-score with GST-Hu-p50.

On to “CCGATTAACATCAGGGGAGCCCCTGATGTTAATCGGGTCTTGATTCGCTTGACGCTGCTG”, for which the binding signal in test [1] stood at 5.34 z-score; with GST-Hu-p50, 5.03 z-score.

Regarding “CCGATTAACATCAAAAAATGCCCTGATGTTAATCGGGTCTTGATTCGCTTGACGCTGCTG”, the values for the binding signal (in test [1]; with GST-Hu-p50) were 1.9 z-score and 3.14 z-score, respectively.

With “CCGATTAACATCAAAAAAATACCTGATGTTAATCGGGTCTTGATTCGCTTGACGCTGCTG”, the binding signal in test [1] is 4.89 z-score; with GST-Hu-p50, 3.43 z-score.

The record behind these values is paper PMC5700166.
